The record followed here is the supplement of paper PMC4709259.

Where a name gives a salt, the structure may show the parent alone. ± gives the standard deviation.

This assay deals with Jurkat. The assay is described as follows: mean cell size (FSC-A) relative to DMSO control (fraction of control); higher = larger cells. To be noted: 48 h. In a few lines: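 Jurkat cells at 600 cells/µl were incubated for 1 h and then treated for 48h with the Enzo Screen-Well FDA Approved Drug Library v2.0 at 25µM, with DMSO at 0.9% (v/v) final. Compounds that reduced counts below 20% of controls were retested in 10-fold dilutions down to 25nM. Cell count and mean cell size, taken as forward scatter area, were measured by flow cytometry relative to solvent-only controls. Each plate carried 6-12 controls, and values are means of 3 biological replicates.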
As to `NNCCc1ccccc1` [Phenelzine Sulfate] (concentration: 25 µM), the mean cell size came out at 0.942 ± 0.015.
The compound `O=C1C(=O)c2ccccc2C(O)=C1C1CCC(c2ccc(Cl)cc2)CC1` (stereo not given) [Atovaquone] (concentration: 25 µM) came in with a mean cell size of 0.91 ± 0.015.
The figure for `O=C(O)P(=O)(O)O` [Foscarnet·Na (Sodium Phosphonoformate Tribasic Hexahydrate)] (concentration: 25 µM) is 0.936 ± 0.065; for `Cc1nnc(C(C)C)n1C1C[C@H]2CC[C@@H](C1)N2CC[C@H](NC(=O)C1CCC(F)(F)CC1)c1ccccc1` (stereo in doubt) [Maraviroc] (concentration: 25 µM) it is 1 ± 0.044; for `CC(C)C(=O)Nc1ccc([N+](=O)[O-])c(C(F)(F)F)c1` [Flutamide] (concentration: 25 µM) it is 0.918 ± 0.033.
The figure for `COc1ccc2cc(CCC(C)=O)ccc2c1` [Nabumetone] (concentration: 25 µM) is 0.938 ± 0.032; for `CSc1ccc2c(c1)N(CCC1CCCCN1C)c1ccccc1S2` (stereo not given) [Thioridazine·HCl] (concentration: 2.5 µM) it is 1.08 ± 0.014; for `Cn1c(=O)c2c(ncn2CC(O)CO)n(C)c1=O` (stereo not given) [Dyphylline] (concentration: 25 µM) it is 0.966 ± 0.022.
On to `OC[C@@H](O)[C@@H](O)[C@H](O)[C@H](O)CO` [Mannitol] (concentration: 25 µM), for which the mean cell size is 0.947 ± 0.041.
The same measure for `CC(=O)[C@]1(O)Cc2c(O)c3c(c(O)c2[C@@H](O[C@H]2C[C@H](N)[C@H](O)[C@H](C)O2)C1)C(=O)c1ccccc1C3=O` [Idarubicin·HCl] (concentration: 25 nM): 1.01 ± 0.047; for `Cn1cnc([N+](=O)[O-])c1Sc1ncnc2[nH]cnc12` [Azathioprine] (concentration: 25 µM): 1.02 ± 0.036; for `CC(=O)Oc1cc2c(s1)CCN(C(C(=O)C1CC1)c1ccccc1F)C2` (stereo not given) [Prasugrel] (concentration: 25 µM): 1.06 ± 0.023.
In turn, `COCCCC/C(=N\OCCN)c1ccc(C(F)(F)F)cc1` [Fluvoxamine Maleate] (concentration: 25 µM) had a mean cell size of 0.973 ± 0.046.
The same measure for `CC(=O)N1CCN(c2ccc(OCC3COC(Cn4ccnc4)(c4ccc(Cl)cc4Cl)O3)cc2)CC1` (stereo not given) [Ketoconazole] (concentration: 25 µM): 0.84 ± 0.013.
As to `C[C@H]1C[C@@H]2[C@H]([C@@H](O)C[C@@]3(C)[C@H]2CC[C@]3(O)C(=O)CO)[C@@]2(C)C=CC(=O)C=C12` [Methylprednisolone] (concentration: 25 µM), the mean cell size was 0.908 ± 0.013.
The figure for `Nc1ncn([C@@H]2O[C@H](CO)[C@@H](O)[C@H]2O)c(=O)n1` [Azacitidine] (concentration: 25 µM) is 0.9766 ± 0.0047; for `CC(C)CN(C[C@@H](O)[C@H](Cc1ccccc1)NC(=O)O[C@H]1CO[C@H]2OCC[C@H]21)S(=O)(=O)c1ccc(N)cc1` [Darunavir] (concentration: 25 µM) it is 1.01 ± 0.037; for `Nc1nc(=O)n([C@@H]2CS[C@H](CO)O2)cc1F` [Emtricitabine] (concentration: 25 µM) it is 1.03 ± 0.019.
The same measure for `COc1ccc([C@@H]2Sc3ccccc3N(CCN(C)C)C(=O)[C@@H]2OC(C)=O)cc1` [Diltiazem·HCl] (concentration: 25 µM): 0.959 ± 0.053.
As for `OCCN(CCO)c1nc(N2CCCCC2)c2nc(N(CCO)CCO)nc(N3CCCCC3)c2n1` [Dipyridamole] (concentration: 25 µM), the mean cell size came to 0.9538 ± 0.0084.
The same measure for `N=C(N)NCCCC[C@@H]1NC(=O)CCSSC[C@@H](C(N)=O)NC(=O)[C@@H]2CCCN2C(=O)[C@H](Cc2c[nH]c3ccccc23)NC(=O)[C@H](CC(=O)O)NC(=O)CNC1=O` [Eptifibatide] (concentration: 25 µM): 0.988 ± 0.031; for `CC(C)n1c(/C=C/[C@H](O)C[C@H](O)CC(=O)O)c(-c2ccc(F)cc2)c2ccccc21` [Fluvastatin·Na] (concentration: 25 µM): 0.972 ± 0.059.
In the case of `CN(C)/N=N/c1[nH]cnc1C(N)=O` [Dacarbazine] (concentration: 25 µM), the mean cell size was determined as 0.981 ± 0.048.
The figure for `CC1(C)O[C@@H]2C[C@H]3[C@@H]4CCC5=CC(=O)CC[C@]5(C)[C@@]4(F)[C@@H](O)C[C@]3(C)[C@]2(C(=O)CCl)O1` [Halcinonide] (concentration: 25 µM) is 0.914 ± 0.03; for `C[C@]12CCC(=O)C=C1CC[C@@H]1[C@@H]2[C@@H](O)C[C@@]2(C)[C@H]1CC[C@]2(O)C(=O)CO` [Hydrocortisone] (concentration: 25 µM) it is 0.9165 ± 0.0081.
